Experimental data as given in PubChem BioAssay (NCI).
About 79,000 compounds went through this panel and 15% of them were active in at least one assay; those are over-represented in the sample as a whole. Active and inactive are the calls of the source. Rule as the data show it: active = growth inhibition above about 70%; inactive = the rest.

Columns and labels:
[1] = NCI Yeast Anticancer Drug Screen. Data for the rad52 strain (AID 147);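 also: 0% = growth of vehicle-treated control cultures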; conditions: S. cerevisiae rad52 mutant growth inhibition, hits give high values
Method in brief: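 The repair-mutant yeast strain was incubated with compounds, then growth was read and inhibition derived relative to vehicle.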

[2] = NCI Yeast Anticancer Drug Screen. Data for the wt1 strain (AID 149);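 also: 0% = growth of vehicle-treated wt1 cultures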; conditions: S. cerevisiae wt1 strain (SPY 50644) growth inhibition, hits give high values
Method in brief: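 Using yeast strain wt1, compound-induced growth inhibition was determined against vehicle-treated cultures.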

[3] = NCI Yeast Anticancer Drug Screen. Data for the rad50EPP+ strain (AID 151);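 also: 0% = growth of vehicle-treated control cultures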; conditions: S. cerevisiae rad50 mutant strain, hits give high values
Method in brief: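 Vehicle-normalised growth inhibition; rad50EPP+ yeast strain, altered in DNA damage repair, compound-treated.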

[4] = NCI Yeast Anticancer Drug Screen. Data for the mgt1 strain (AID 153); conditions: S. cerevisiae mgt1 mutant growth inhibition, hits give high values
Method in brief: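 Vehicle-normalized growth inhibition is determined in mgt1 yeast, a strain selected for a defined alteration in DNA repair or cell cycle control.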

[5] = NCI Yeast Anticancer Drug Screen. Data for the rad50 strain (AID 155);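 also: 0% = growth of vehicle-only cultures of the same strain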; conditions: S. cerevisiae rad50 strain growth inhibition, hits give high values
Method in brief: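 Relative growth inhibition (compound vs vehicle) was measured in yeast with a defined repair-gene alteration.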

[6] = NCI Yeast Anticancer Drug Screen. Data for the mec2-1 strain (AID 157); conditions: S. cerevisiae mec2-1 strain, hits give high values
Method in brief: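 Mutant yeast (mec2-1) grown with compound; growth inhibition relative to vehicle control reported.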

[7] = NCI Yeast Anticancer Drug Screen. Data for the rad14 strain (AID 159);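 also: 0% = growth of vehicle-treated control cultures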; conditions: S. cerevisiae rad14 strain growth inhibition, hits give high values
Method in brief: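 Screen for anticancer potential: a yeast strain altered in DNA damage repair is grown with compound, and reduced growth is quantified against vehicle controls.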

[8] = NCI Yeast Anticancer Drug Screen. Data for the sgs1 mgt1 strain (AID 161);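 also: 0% = growth of cultures given vehicle only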; conditions: S. cerevisiae sgs1 mgt1 strain, hits give high values
Method in brief: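 This yeast growth screen uses a strain with defined DNA-repair lesions; compound-treated growth is compared with vehicle-treated growth.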

[9] = NCI Yeast Anticancer Drug Screen. Data for the CLN2oe strain (AID 163);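 also: 0% = growth of vehicle-only control cultures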; conditions: S. cerevisiae CLN2oe strain, hits give high values
Method in brief: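 Compounds are applied to yeast harbouring a defined cell-cycle control change; reduced growth compared with vehicle-treated controls gives the value.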

[10] = NCI Yeast Anticancer Drug Screen. Data for the cln2 rad14 strain (AID 165);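 also: 0% = growth equal to vehicle treated cultures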; conditions: S. cerevisiae cln2 rad14 strain, hits give high values
Method in brief: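 Readout is yeast growth inhibition versus vehicle-treated controls, using a strain with cln2 and rad14 alterations exposed to compound.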

[11] = NCI Yeast Anticancer Drug Screen. Data for the bub3 strain (AID 167); conditions: S. cerevisiae bub3 mutant strain, hits give high values
Method in brief: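 Screening used yeast with an engineered genetic alteration affecting cell cycle control. Compound-exposed cultures were compared with vehicle cultures, and reduced growth was taken as inhibition.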

[12] = NCI Yeast Anticancer Drug Screen. Data for the wt2 strain (AID 169);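 also: 0% = growth of vehicle-treated yeast cultures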; conditions: S. cerevisiae wt2 strain growth inhibition, hits give high values
Method in brief: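 Against vehicle-treated controls, the growth of yeast exposed to each compound was compared, and the inhibition was recorded.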

[13] = NCI Yeast Anticancer Drug Screen. Data for the mlh1 strain (AID 171);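 also: 0% = growth of vehicle-treated control cultures of the same strain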; conditions: S. cerevisiae mlh1 strain growth inhibition, hits give high values
Method in brief: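 Measured: yeast growth. Reference: vehicle-treated controls. Organism: strain with a defined alteration affecting DNA damage repair or cell cycle control, treated with compound.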

[14] = NCI Yeast Anticancer Drug Screen. Data for the sgs1 strain (AID 173);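 also: 0% = growth of vehicle-only control cultures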; conditions: S. cerevisiae sgs1 mutant, hits give high values
Method in brief: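 Each compound was added to cultures of the altered yeast strain. Growth was recorded, and inhibition was derived by comparison with vehicle controls.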

[15] = NCI Yeast Anticancer Drug Screen. Data for the mlh1 rad18 strain (AID 175); conditions: S. cerevisiae mlh1 rad18 strain growth inhibition, hits give high values
Method in brief: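 Genetically defined yeast (DNA repair-deficient) exposed to compounds; growth inhibition determined relative to vehicle.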

[16] = NCI Yeast Anticancer Drug Screen. Data for the rad18 strain (AID 177); conditions: S. cerevisiae rad18 mutant growth inhibition, hits give high values
Method in brief: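 Vehicle-treated cultures served as the baseline for scoring compound-induced growth inhibition in DNA-repair-mutant yeast.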

[17] = at 5.0 µM (retest, dose inferred, filed as 0.5)
[18] = at 50.0 µM (retest, dose inferred, filed as 5.0)

Measured: growth inhibition

Cc1c(C(=O)/C=C/c2ccccc2[N+](=O)[O-])[n+](=O)c2ccccc2n1[O-]
active: [1]; at 1.2 µM 78% | [1]; at 3.7 µM 90% | [1]; at 11.0 µM 93% | [1]; at 33.0 µM 93% | [1]; at 100.0 µM 93% | [3]; at 11.0 µM 77% | [3]; at 33.0 µM 76% | [3]; at 100.0 µM 79% | [4]; at 11.0 µM 93% | [4]; at 33.0 µM 94% | [4]; at 100.0 µM 96% | [5]; at 3.7 µM 86% | [5]; at 11.0 µM 90% | [5]; at 33.0 µM 91% | [5]; [18] 84% | [5]; at 50.0 µM 97.5% | [5]; at 100.0 µM 92% | [6]; at 11.0 µM 77% | [6]; at 33.0 µM 85% | [6]; [18] 83% | [6]; at 50.0 µM 90.5% | [6]; at 100.0 µM 89% | [7]; at 11.0 µM 73% | [7]; at 33.0 µM 74% | [7]; at 100.0 µM 76% | [8]; [18] 98% | [8]; at 50.0 µM 98% | [10]; at 50.0 µM 94.5% | [11]; at 50.0 µM 94.2% | [12]; at 3.7 µM 85% | [12]; at 11.0 µM 91% | [12]; at 33.0 µM 84% | [12]; at 100.0 µM 94% | [13]; at 3.7 µM 73% | [13]; at 11.0 µM 92% | [13]; at 33.0 µM 94% | [13]; at 100.0 µM 94% | [14]; at 1.2 µM 73% | [14]; at 3.7 µM 91% | [14]; at 11.0 µM 94% | [14]; at 33.0 µM 94% | [14]; at 100.0 µM 93% | [15]; [18] 94% | [15]; at 50.0 µM 98.2% | [16]; at 1.2 µM 84% | [16]; at 3.7 µM 90% | [16]; at 11.0 µM 92% | [16]; at 33.0 µM 92% | [16]; at 100.0 µM 93%
inactive: [2]; at 1.2 µM -1% | [2]; at 3.7 µM 22% | [2]; at 11.0 µM 42% | [2]; at 33.0 µM 49% | [2]; at 100.0 µM 60% | [3]; at 1.2 µM 41% | [3]; at 3.7 µM 67% | [4]; at 1.2 µM 10% | [4]; at 3.7 µM 61% | [5]; at 1.2 µM 66% | [5]; [17] 12% | [6]; at 1.2 µM 12% | [6]; at 3.7 µM 32% | [6]; [17] 2% | [7]; at 1.2 µM 37% | [7]; at 3.7 µM 61% | [8]; [17] 6% | [9]; at 1.2 µM 12% | [9]; at 3.7 µM 25% | [9]; at 11.0 µM 41% | [9]; at 33.0 µM 47% | [9]; at 100.0 µM 66% | [10]; [17] -4% | [10]; [18] 54% | [11]; at 1.2 µM -1% | [11]; at 3.7 µM 42% | [11]; [17] -3% | [11]; at 11.0 µM 29% | [11]; at 33.0 µM 33% | [11]; [18] 57% | [11]; at 100.0 µM 29% | [12]; at 1.2 µM 44% | [13]; at 1.2 µM 25% | [15]; [17] 8%

CC(=O)/C=C/c1cccc([N+](=O)[O-])c1
inactive: [1]; at 1.2 µM 2% | [1]; at 3.7 µM 4% | [1]; at 11.0 µM 9% | [1]; at 33.0 µM 29% | [2]; at 1.2 µM 1% | [2]; at 3.7 µM 4% | [2]; at 11.0 µM 8% | [2]; at 33.0 µM 16% | [2]; at 100.0 µM 68% | [3]; at 1.2 µM 3% | [3]; at 3.7 µM 7% | [3]; at 11.0 µM 29% | [4]; at 1.2 µM 1% | [4]; at 3.7 µM 2% | [4]; at 11.0 µM 7% | [4]; at 33.0 µM 48% | [5]; at 1.2 µM 0% | [5]; at 3.7 µM 3% | [5]; [17] -4% | [5]; at 11.0 µM 8% | [5]; at 33.0 µM 20% | [6]; at 1.2 µM 0% | [6]; at 3.7 µM 2% | [6]; [17] 2% | [6]; at 11.0 µM 3% | [6]; at 33.0 µM 29% | [6]; [18] 56% | [6]; at 50.0 µM 51% | [7]; at 1.2 µM -2% | [7]; at 3.7 µM 0% | [7]; at 11.0 µM 7% | [7]; at 33.0 µM 21% | [8]; [17] -3% | [8]; at 50.0 µM 48% | [9]; at 1.2 µM -2% | [9]; at 3.7 µM -2% | [9]; at 11.0 µM 1% | [9]; at 33.0 µM 6% | [9]; at 100.0 µM 44% | [10]; [17] 5% | [10]; [18] 4% | [10]; at 50.0 µM 6.15% | [11]; at 1.2 µM -4% | [11]; at 3.7 µM -5% | [11]; [17] 31% | [11]; at 11.0 µM -2% | [11]; at 33.0 µM 28% | [12]; at 1.2 µM 1% | [12]; at 3.7 µM 4% | [12]; at 11.0 µM 10% | [12]; at 33.0 µM 28% | [13]; at 1.2 µM 2% | [13]; at 3.7 µM 1% | [13]; at 11.0 µM 10% | [13]; at 33.0 µM 32% | [14]; at 1.2 µM 1% | [14]; at 3.7 µM 7% | [14]; at 11.0 µM 15% | [14]; at 33.0 µM 50% | [15]; [17] 12% | [16]; at 1.2 µM 1% | [16]; at 3.7 µM 2% | [16]; at 11.0 µM 21% | [16]; at 33.0 µM 22%
active: [1]; at 100.0 µM 86% | [3]; at 33.0 µM 81% | [3]; at 100.0 µM 98% | [4]; at 100.0 µM 94% | [5]; [18] 84% | [5]; at 50.0 µM 82% | [5]; at 100.0 µM 89% | [6]; at 100.0 µM 95% | [7]; at 100.0 µM 91% | [8]; [18] 85% | [11]; [18] 89% | [11]; at 50.0 µM 72.4% | [11]; at 100.0 µM 91% | [12]; at 100.0 µM 88% | [13]; at 100.0 µM 95% | [14]; at 100.0 µM 95% | [15]; [18] 94% | [15]; at 50.0 µM 81.7% | [16]; at 100.0 µM 77%
